According to PubChem BioAssay (EPA / NIEHS):
Values joined by “and” are separate entries in the source; they are usually repeats but may differ in a detail not shown here. Equal entries are not always repeated. Where a structure was tested more than once in an assay, its records may differ in their call. Active and inactive are the calls of the source. Rule for the calls: active = hit-call score of the fitted dose curve at least 0.9, where 1 is the maximum; inactive = score below 0.9.

How the values were obtained:
[1] = read-out: Intercellular Adhesion Molecule 1 (ICAM1), ICAM1 (gene 3383); assay: BSK_hDFCGF_ICAM1: BioMAP Diversity Plus: hDFCGF Assay for Intercellular Adhesion Molecule 1 (ICAM1) Biomarker Activity (AID 2284287); conditions: primary human foreskin fibroblasts
Summary of the method: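 ICAM-1 ELISA readout 24 h after dosing, DMSO as baseline, in human dermal foreskin fibroblast cultures. Cytotoxicity checked in parallel wells by SRB staining (0.1% SRB, 10% TCA fixation, 560 nm).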

CD40, CD40 (gene 958) = assay: BSK_IMphg_CD40: BioMAP Diversity Plus: IMphg Assay for CD40 Biomarker Activity (AID 2284288); conditions: primary human endothelial cells with macrophages
Summary of the method: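 ELISA read-out of cell-surface CD40 at 24 h in human venular endothelial cell/macrophage co-cultures. Activity fitted in the positive direction against DMSO; parallel SRB staining (560 nm) gauges overt cytotoxicity.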

[2] = read-out: TIMP metallopeptidase inhibitor 2 (TIMP2), TIMP2 (gene 7077); assay: BSK_hDFCGF_TIMP2: BioMAP Diversity Plus: hDFCGF Assay for TIMP metallopeptidase inhibitor 2 (TIMP2) Biomarker Activity (AID 2284289); conditions: primary human foreskin fibroblasts
Summary of the method: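 Primary human foreskin fibroblasts in the hDFCGF system, dosed for 24 h; TIMP-2 level measured by ELISA, fitted in the positive direction against DMSO; cytotoxicity checked in parallel by sulforhodamine B total protein staining.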

[3] = read-out: Interleukin-1 alpha (IL1a), IL1A (gene 3552); assay: BSK_IMphg_IL1a: BioMAP Diversity Plus: IMphg Assay for Interleukin-1 alpha (IL1a) Biomarker Activity (AID 2284290); conditions: primary human endothelial cells with macrophages
Summary of the method: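 IL-1α is quantified by ELISA at 24 h in the endothelial/macrophage IMphg co-culture, with gain of signal fitted relative to DMSO. Parallel SRB total-protein staining flags overt toxicity.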

[4] = read-out: E-selectin (Homo sapiens) (UniProt P16581); assay: BSK_IMphg_ESelectin: BioMAP Diversity Plus: IMphg Assay for Eselectin Biomarker Activity (AID 2284291); conditions: primary human endothelial cells with macrophages
Summary of the method: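 Analysed against DMSO baseline in the positive fitting direction, this endpoint is an ELISA read of E-selectin. It comes from human venular endothelial cells co-cultured with macrophages, sampled 24 h post-dose.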

[5] = BSK_IMphg_SRB: Viability Assessment in the BioMAP Diversity Plus: IMphg Assay (AID 2284292); conditions: primary human endothelial cells with macrophages;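 note: measured one day after compound addition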
Summary of the method: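 SRB viability endpoint: cultures of human endothelial cells plus macrophages fixed with 10% TCA, stained with 0.1% SRB, read at 560 nm 24 h post-dosing. Only gain-of-signal fitted, relative to DMSO.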

[6] = read-out: Macrophage colony-stimulating factor (MCSF), CSF1 (gene 1435); assay: BSK_IMphg_MCSF: BioMAP Diversity Plus: IMphg Assay for Macrophage colony-stimulating factor (MCSF) Biomarker Activity (AID 2284293); conditions: primary human endothelial cells with macrophages
Summary of the method: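 M-CSF was measured by ELISA in human venular endothelial cell/macrophage co-cultures dosed for 24 hours. Sulforhodamine B staining of parallel cultures assessed cytotoxicity; data fitted against DMSO baseline.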

[7] = read-out: Interleukin-10 (IL10), IL10 (gene 3586); assay: BSK_IMphg_IL10: BioMAP Diversity Plus: IMphg Assay for Interleukin-10 (IL10) Biomarker Activity (AID 2284294); conditions: primary human endothelial cells with macrophages
Summary of the method: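 IL-10 read by ELISA after 24 h chemical exposure of primary human venular endothelial cell/macrophage cocultures, with DMSO as baseline. Parallel SRB staining (560 nm) gauged overt cytotoxicity.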

[8] = BSK_IMphg_SRB.Mphg: Macrophage Viability Assessment in the BioMAP Diversity Plus: IMphg Assay (AID 2284295); conditions: primary human endothelial cells with macrophages
Procedure: BSK_IMphg is a cell-based, multiplexed-readout assay that uses venular endothelial cells and macrophages, a human vascular primary cell, with measurements taken at 24 hours after chemical dosing in a microplate: 96-well plate.BSK_IMphg_SRB.Mphg is an assay component measured in the BSK_IMphg assay. It measures […] related to cell death using Sulforhodamine staining technology.Data from the assay component BSK_IMphg_SRB.Mphg was analyzed at the endpoint, BSK_IMphg_SRB.Mphg, in the positive analysis fitting direction relative to DMSO as the negative control and baseline of activity. Using a type of viability reporter, gain or loss-of-signal activity can be used to understand protein changes. […]
The levels of cell surface (or secreted, indicated by the prefix "s") biomarker endpoints were measured by ELISA. Overt cytotoxicity to cells in confluent adherent cultures (all systems other than the BT system) was assessed by measuring total protein levels using sulforhodamine B (SRB) staining in parallel cultures at the time of biomarker measurements, indicated as SRB endpoints. For proliferation assays for adherent cell types, individual cell types are cultured at sub-confluence and relative cell numbers quantified by SRB staining at time points optimized for each system (48 h: 3C and CASM3C systems; 72 h: BT and HDF3CGF systems; 96 h: SAg system). […] Plates were read after 6 h.

[9] = read-out: Thrombomodulin, THBD (gene 7056); assay: BSK_LPS_Thrombomodulin: BioMAP Diversity Plus: LPS Assay for Thrombomodulin Biomarker Activity (AID 2284296); conditions: primary human HUVEC with PBMC
Summary of the method: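 Thrombomodulin on the surface of LPS-activated endothelial/PBMC co-cultures was quantified by ELISA at 24 hours post-dosing, with DMSO as baseline. Parallel SRB total-protein staining flagged overt cytotoxicity.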

Measured: AC50

Chain of E-selectin (Homo sapiens) (P16581 whole entry, looked up): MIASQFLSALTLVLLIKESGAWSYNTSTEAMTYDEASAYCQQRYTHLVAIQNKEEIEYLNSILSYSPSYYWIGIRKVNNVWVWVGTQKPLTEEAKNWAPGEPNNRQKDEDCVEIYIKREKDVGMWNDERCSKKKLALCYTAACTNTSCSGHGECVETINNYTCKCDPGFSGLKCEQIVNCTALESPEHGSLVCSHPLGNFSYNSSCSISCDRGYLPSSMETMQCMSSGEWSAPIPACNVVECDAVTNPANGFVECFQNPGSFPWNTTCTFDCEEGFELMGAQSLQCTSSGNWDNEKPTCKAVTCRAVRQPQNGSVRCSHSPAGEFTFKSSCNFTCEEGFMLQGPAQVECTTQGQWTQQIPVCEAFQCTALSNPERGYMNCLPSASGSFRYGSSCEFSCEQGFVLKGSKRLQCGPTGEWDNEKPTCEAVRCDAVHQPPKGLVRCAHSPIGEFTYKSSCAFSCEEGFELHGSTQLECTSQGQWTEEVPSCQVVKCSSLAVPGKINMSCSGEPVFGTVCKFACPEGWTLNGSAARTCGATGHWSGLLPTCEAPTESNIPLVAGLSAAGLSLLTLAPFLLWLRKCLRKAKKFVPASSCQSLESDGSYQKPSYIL

O=S(=O)(O)C(F)(F)C(F)(F)C(F)(F)C(F)(F)C(F)(F)C(F)(F)C(F)(F)C(F)(F)F
active: [2] 30 µM and 8.71 µM | [4] 30 µM and 38.2 µM | [7] 45.3 µM [middle of 4 runs]
inactive: [1] | CD40, CD40 (gene 958) | [2] | [3] | [5] | [6] | [8] | [9]

O=C(O)C(F)(F)C(F)(F)C(F)(F)C(F)(F)C(F)(F)C(F)(F)C(F)(F)F
inactive: [1] | CD40, CD40 (gene 958) | [2] | [3] | [4] | [5] | [6] | [7] | [8] | [9]
active: [7] 30 µM | [9] 0.609 µM
